# High-throughput results deposited in PubChem BioAssay by Broad Institute.
# This excerpt belongs to a sample that is enriched for hits.
# miR-122 inh = raises miR-122 sensor activity in Huh7 cells; Huh7 psiCHECK-miR122 Renilla luciferase sensor, 48 h; activation, % at 12.5 µM; 340,000 compounds, 0.14% hits;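 active = mean activation of 30% or more, with every replicate also reaching 30%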;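 note: 0% = median of neutral control wells and 100% = median of positive control wells; higher luciferase signal means stronger suppression of miR-122 activity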
# Numbers without * were called inactive.
SMILES,miR-122 inh
C[C@H](CO)N1C[C@H](C)[C@@H](CN(C)C(=O)CC2CC2)Oc2cc(-c3ccccc3)ccc2S1(=O)=O,-32.5
C[C@H](CO)N1C[C@H](C)[C@@H](CN(C)CC2CCOCC2)Oc2cc(Br)ccc2S1(=O)=O,0.8
CO[C@@H]1CN(C)C(=O)c2ccc(NC(=O)NC(C)C)cc2OC[C@H](C)NC[C@@H]1C,-56.6
C[C@H]1CN([C@@H](C)CO)C(=O)c2cccc(NS(=O)(=O)c3cccs3)c2O[C@@H]1CN(C)Cc1ccc(C(F)(F)F)cc1,-118.9
COCC(=O)N1[C@H](CO)[C@H]2c3ccccc3N(C(=O)c3ccccc3F)C[C@H]21,44.2*
COc1cccc(C(=O)N2C[C@H]3[C@@H](c4ccccc42)[C@@H](CO)N3C(=O)c2ccc(F)cc2)c1,-228.6
c1cnc(N2CCN(Cc3c[nH]c4ccccc34)CC2)nc1,37.6*
C/C=C/c1ccc2c(c1)O[C@H](CN(C)C(=O)CC1CC1)[C@H](C)CN([C@H](C)CO)S2(=O)=O,1.1
C[C@H]1CN([C@@H](C)CO)C(=O)c2cc(/C=C/c3ccccc3)cnc2O[C@@H]1CN(C)C(=O)c1cccnc1,1.7
CCCN(C)C[C@@H]1Oc2ncc(-c3ccccc3OC)cc2C(=O)N([C@H](C)CO)C[C@@H]1C,-18.2
CO[C@@H]1CN(C)C(=O)c2cc(NC(=O)c3ccc(F)cc3)ccc2OC[C@@H](C)N(C)C[C@@H]1C,-0.9
C[C@H]1CN([C@@H](C)CO)S(=O)(=O)c2ccc(-c3cccc(C#N)c3)cc2O[C@@H]1CN(C)Cc1ccccn1,-0.5
Cc1ccc(-c2ccc3c(c2)O[C@H](CN(C)Cc2cncnc2)[C@H](C)CN([C@@H](C)CO)S3(=O)=O)cc1,57.1*
C[C@@H]1CN([C@@H](C)CO)C(=O)c2cc(-c3cccc(F)c3)cnc2O[C@@H]1CN(C)Cc1cncnc1,-43.2
CCCNC(=O)N1C[C@H]2[C@@H](c3ccccc31)[C@@H](CO)N2Cc1ccc(F)cc1,-91.7
CO[C@@H]1CN(C)C(=O)c2cc(NC(=O)Cc3ccccc3)ccc2OC[C@@H](C)N(C)C[C@H]1C,-5.7
COc1ccccc1C#Cc1ccc2c(c1)O[C@H](CN(C)Cc1cncnc1)[C@@H](C)CN([C@@H](C)CO)S2(=O)=O,-6.9
Cc1ccc(-c2cnc3c(c2)C(=O)N([C@H](C)CO)C[C@H](C)[C@@H](CN(C)C(=O)Cc2ccncc2)O3)cc1,-3.2
COc1ccc(NC(=O)N(C)C[C@H]2Oc3ncc(C4=CCCC4)cc3C(=O)N([C@@H](C)CO)C[C@@H]2C)cc1,1.7
CN1[C@@H](CO)[C@@H]2c3ccccc3N(C(=O)Nc3cc(F)ccc3F)C[C@@H]21,33.3*
O=C(C1CCCCC1)N1[C@H](CO)[C@@H]2c3ccccc3N(S(=O)(=O)c3ccccc3)C[C@@H]21,-95.6
C[C@@H]1CN([C@@H](C)CO)S(=O)(=O)c2ccc(C3=CCCCC3)cc2O[C@@H]1CN(C)C(=O)Cc1ccncc1,47.6*
C[C@H]1CN([C@@H](C)CO)S(=O)(=O)c2ccc(C#Cc3ccccc3)cc2O[C@H]1CN(C)C(=O)Nc1ccc2c(c1)OCO2,-2.9
CCN(C[C@@H]1[C@@H](c2ccccc2)[C@@H](CO)N1C(=O)COC)S(C)(=O)=O,-91.7
COc1ccc(-c2cc(C3CCN(c4ccc(C(C)=O)cc4[N+](=O)[O-])CC3)[nH]n2)cc1,44.6*
SMILES,miR-122 inh
COCC(=O)N(C)C[C@@H]1Oc2cc(-c3cccc(F)c3)ccc2S(=O)(=O)N([C@@H](C)CO)C[C@@H]1C,1.5
CO[C@@H]1CN(C)C(=O)c2cc(NC(=O)c3nc4ccccc4s3)ccc2OC[C@H](C)N(Cc2ccncc2)C[C@@H]1C,-25.4
COCC#Cc1cnc2c(c1)C(=O)N([C@@H](C)CO)C[C@H](C)[C@@H](CN(C)C(=O)Cc1cccnc1)O2,5.2
CO[C@H]1CN(C)C(=O)c2cc(NC(=O)Nc3ccc(Cl)c(Cl)c3)ccc2OC[C@H](C)NC[C@H]1C,50.9*
C[C@H](CO)N1C[C@H](C)[C@@H](CN(C)C(=O)C2CCC2)Oc2cc(C#CC(C)(C)O)ccc2S1(=O)=O,-9.0
CCCN(C)C[C@H]1Oc2cc(C#CCN(C)C)ccc2S(=O)(=O)N([C@@H](C)CO)C[C@H]1C,-3.9
CN1C(=O)c2cc(NC(=O)c3cccc(F)c3)ccc2OC[C@@H]2O[C@@H](CC(=O)O)CC[C@@H]21,86.7*
COCC(=O)N(C)C[C@@H]1Oc2cc(Br)ccc2S(=O)(=O)N([C@@H](C)CO)C[C@@H]1C,-24.8
CO[C@@H]1CN(C)C(=O)c2cc(NC(=O)Cc3ccccc3)ccc2OC[C@@H](C)N(CCc2ccccc2)C[C@H]1C,-4.3
Cc1ccc(-c2ccc3c(c2)O[C@H](CN(C)Cc2cccc(C(=O)O)c2)[C@H](C)CN([C@H](C)CO)S3(=O)=O)cc1,-16.1
CNC[C@@H]1Oc2cc(-c3cccc(F)c3)ccc2S(=O)(=O)N([C@@H](C)CO)C[C@H]1C,3.4
CCC(=O)N(C)C[C@@H]1Oc2ncc(C#CC3(O)CCCC3)cc2C(=O)N([C@H](C)CO)C[C@@H]1C,0.5
C[C@@H](O)C#Cc1ccc2c(c1)O[C@@H](CN(C)C(=O)Cc1ccccn1)[C@@H](C)CN([C@@H](C)CO)S2(=O)=O,3.1
COc1cccc(-c2cnc3c(c2)C(=O)N([C@H](C)CO)C[C@H](C)[C@H](CN(C)Cc2cccc(C)c2)O3)c1,8.5
CCCC#Cc1cnc2c(c1)C(=O)N([C@H](C)CO)C[C@H](C)[C@@H](CN(C)C(=O)C1CC1)O2,-9.9
Cc1cc(C)cc(Oc2ccc(NC(=O)C3CC=CCC3C(=O)O)cc2)c1 (stereo not drawn),32.1*
C[C@@H]1CN([C@H](C)CO)C(=O)c2cc(C#C[C@@H](C)O)cnc2O[C@H]1CN(C)Cc1cncnc1,2.8
C[C@@H]1CN([C@H](C)CO)C(=O)c2cc(C3=CCCC3)cnc2O[C@@H]1CN(C)C(=O)C1CCCCC1,11.4
C[C@@H]1CN([C@@H](C)CO)S(=O)(=O)c2ccc(Br)cc2O[C@H]1CN(C)S(C)(=O)=O,-1.9
C[C@H]1CN([C@@H](C)CO)S(=O)(=O)c2ccc(C#Cc3ccncc3)cc2O[C@@H]1CN(C)S(=O)(=O)c1ccccc1,-105.5
CO[C@H]1CN(C)C(=O)c2cc(NC(=O)c3ccc(F)cc3)ccc2OC[C@H](C)N(C)C[C@@H]1C,-0.7
C=CCNC(=S)NNC(=O)c1cccn(Cc2ccc(Cl)c(Cl)c2)c1=O,70.8*
COc1cccc(C(=O)Nc2ccc3c(c2)C(=O)N(C)[C@@H]2CC[C@@H](CC(=O)N[C@H](C)c4ccccc4)O[C@@H]2CO3)c1,46.7*
COc1ccc(C#Cc2cnc3c(c2)C(=O)N([C@H](C)CO)C[C@@H](C)[C@H](CN(C)CC2CCCC2)O3)cc1,-13.6
COc1ccc(C#Cc2cnc3c(c2)C(=O)N([C@H](C)CO)C[C@H](C)[C@H](CN(C)CC2CCOCC2)O3)cc1,-4.7
C/C=C/c1ccc2c(c1)O[C@H](CN(C)C(=O)Cc1cccnc1)[C@H](C)CN([C@H](C)CO)S2(=O)=O,42.6*
CO[C@H]1CN(C)C(=O)c2ccc(NC(=O)Nc3ccc(F)cc3)cc2OC[C@H](C)NC[C@H]1C,-2.0
C[C@H](CO)N1C[C@H](C)[C@H](CN(C)C(=O)Nc2ccccc2)Oc2cc(C#Cc3ccccc3)ccc2S1(=O)=O,-9.3
CCCC(=O)Nc1ccc2c(c1)C(=O)N(C)C[C@@H](OC)[C@@H](C)CN(CCC)[C@H](C)CO2,0.0
